The full list was thinned out, with hits kept by preference.
Tgondii IFNg = T. gondii growth inhibition with IFN-gamma, primary screen, cell-based | Toxoplasma gondii growth in IFN-gamma-treated host cells; hits give low values | activity change, negative = inhibition, % (no concentration beside the values) | actives 3.8% (n = 69,000); in the data active = activity change below about -70%, passing the limit was not always enough;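 note: host cells are HeLa cells infected with Toxoplasma gondii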
* hit, by the source's call; i = inactive; ! = not active in a repeat.

SMILES	Tgondii IFNg
Cc1ccsc1C(=O)N1CCc2nc(N3CCOCC3)nc(NC(C)C)c2C1	-20
O=C(O)c1ccccc1	12
COc1cccc(CNC(=O)c2nc(Nc3ccccc3)c3ccccc3n2)c1	-54
OC(c1ccccc1)(c1ccccc1)C1CCN(C(=S)Nc2ccc(Cl)cc2)CC1	1
COc1cc(C(=O)ON=C2C3CC4CC(C3)CC2C4)cc(OC)c1OC	-106*
COCCc1ncc(CN2CCCN(c3ccc(F)cc3)CC2)cn1	0
CO[C@@H]1CN(C)C(=O)c2cc(NC(=O)C3CCCCC3)ccc2OC[C@H](C)N(Cc2cccnc2)C[C@H]1C	27
O=C(NC1CCC12CCN(C(=O)c1ccco1)CC2)c1cnccn1 (centres undefined)	3
CCOC(=O)C1c2ccccc2Oc2ccccc21	23
CCn1cc(CN2CCN(C(=O)CCS(=O)(=O)c3ccc(Cl)cc3)CC2)cn1	8
O=C(CCC(=O)N1CCN[C@H]2CS(=O)(=O)C[C@H]21)NC1CCCC1	-3
Cc1nc(CCC(=O)N2CCc3[nH]nc(-c4cccc5ccccc45)c3C2)n[nH]1	5
Cc1nnc(SCCCNC(=O)c2c(C)nc3sccn23)s1	-35
CC(C)N1CCNC(=O)C1CC(=O)N(C)Cc1nc2ccccc2[nH]1 (centres undefined)	-1
O=S(=O)(c1ccccc1)c1cnc2c(N3CCNCC3)cccc2c1	15
COc1cc(Nc2c(C#N)cnc3cc(OCCCN4CCN(C)CC4)c(OC)cc23)c(Cl)cc1Cl	-79*
O=C(NCCc1csc(-c2cccc(F)c2)n1)c1ccc(F)cc1	-62
Cc1noc(C)c1C1CCCN1C(=O)Cn1nc(C(F)(F)F)c2c1CCCC2 (centres undefined)	-3
COc1ncccc1NC(=O)c1ccnn1-c1ccc2ccc(-c3cccnc3)cn12	-14
CCOCCCNC(c1ccccc1)c1ccncc1 (centres undefined)	3
CC1N(CCN(C)C)C(=O)COC12CCN(Cc1cnn(C)c1)CC2 (centres undefined)	4
CCOC(=O)c1ccc(Nc2nc3nonc3nc2NCc2ccco2)cc1	-102*
COc1ccccc1/C=C/CN1CCNC(C(=O)N2CCCC2)C1 (centres undefined)	2
O=C(NCc1ccc(N2CCCC2=O)cc1)c1cccc(Cl)c1	-3
COc1ccc2c(c1)CCCN2C(=O)c1nonc1N	21
SMILES	Tgondii IFNg
CCc1cc(CN(C)Cc2ccc3c(C)cc(=O)oc3c2)on1	3
COc1ccc(C2(NC(=O)c3cnc(N4CCOCC4)nc3)CCCC2)cc1	-80*
CC(C)c1cc(C2CCN(C(=O)C[C@@H]3C[C@@H]4C=C[C@H]3C4)CC2)[nH]n1	204
Cc1ccc(-c2cn[nH]c2C2CCCN(C(=O)C(=O)c3ccco3)C2)cc1 (centres undefined)	-13
C[C@@H]1CN([C@@H](C)CO)S(=O)(=O)c2ccc(-c3ccc(F)cc3)cc2O[C@H]1CN(C)Cc1ccccc1C(=O)O	-15
Cc1ccc2c(c1)CCCN2CCn1c(=O)[nH]c2ccc(C)cc2c1=O	-82*
O=C(c1ccc(Br)cc1)N1CCC2(CC1)Nc1ccccc1-n1cccc12	14
Cc1oc(-c2ccc(NC(=O)Cc3cccc(F)c3)cc2)nc1Cn1cccn1	-87*
Cc1ccc(S(=O)(=O)Nc2ccc3c(c2)CCC(=O)N3CC(C)C)cc1	31
Cc1nc(-c2ccccc2F)sc1C(=O)Nc1cnn(Cc2cccc(F)c2)c1	-89*
Cc1ccsc1-c1nccn1-c1ccc2n[nH]nc2c1	3
CC1CCCN(c2ncc(C(=O)N3CCCCC3CCN3CCCC3)cn2)C1 (centres undefined)	49
Cc1ccc(-c2coc(-c3ccc(NS(=O)(=O)c4ccc(C(C)(C)C)cc4)cc3)n2)c(C)c1	-38
Cc1cc(NC(=O)c2nc(-c3cccc(F)c3)n3c2CCCCC3)no1	236
Cn1cc(CN2CCn3nnc(CO)c3C2)cn1	-46
Cc1oc(-c2ccc(NC(=O)c3ccccc3Cl)cc2)nc1Cn1cccn1	-100*
Cc1ccc(NC(=O)Cn2ncc3c(N4CCCC4)ncnc32)cc1Cl	-55
Cc1ccc(C(=O)Nc2ccc(-c3nc(Cn4cccn4)c(C)o3)cc2)cc1F	23
COc1cc(N2CCC(N3CCN(C)CC3)CC2)ccc1Nc1ncc(Cl)c(Nc2ccccc2S(=O)(=O)C(C)C)n1	-83*
COCC(=O)N1CCCn2c(nc(CNc3ccccn3)cc2=O)C1	53
COc1ccc2c(c1)NC1(CCN(S(=O)(=O)c3c(C)cc(C)cc3C)CC1)c1cccn1-2	-35
O=C(C[C@H]1NCCC[C@@H]1O)Cn1cnc2cc(Br)c(Cl)cc2c1=O	-80*
COc1cccc(CNC(=O)c2nc(Nc3ccc(C)cc3)c3ccccc3n2)c1	-101*
CCOC(=O)c1ccc(Nc2nnc(-n3nc(C)cc3C)c3ccccc23)cc1	-85*
O=C1CCc2cc(NC(=O)C3CCC3)ccc2N1	4
SMILES	Tgondii IFNg
CC(CC(F)(F)F)NC1CCN(S(=O)(=O)c2ccccc2)CC1 (centres undefined)	-3
CC(C)c1noc(C(C)n2ccnc2-c2cnc(N3CCCC3)nc2)n1 (centres undefined)	4
CCn1c(-c2cc(NC(=O)c3cccnc3)n[nH]2)cc2cc(OC)ccc21	69
COc1ccc(OC)c(S(=O)(=O)NCCc2csc(-c3ccc(Cl)cc3)n2)c1	18
O=C(NCCc1csc(-c2ccc(F)cc2)n1)C(=O)Nc1ccc(F)c(Cl)c1	-12
Nc1ncc(C(=O)Nc2cnc3n2CCCC3)c(-c2ccccc2)n1	2
Cc1cccc(CN2C[C@H]3[C@H](C(=O)Nc4ccccc4)CCS(=O)(=O)[C@H]3C2)c1	-115*
CCCc1cc(-c2cccnc2OCC)nc(C)n1	-5
COC(=O)c1c(NCCN2CCCc3ccccc32)c2cc(F)ccc2[nH]c1=O	18
Cc1cc(-n2cnnc2)ncc1-c1ccc(C(C)N2CCCC2)cc1 (centres undefined)	-5
COC(=O)c1c(NCCc2ccccc2)c2cccc(Cl)c2[nH]c1=O	-54
COc1ccccc1C(=O)Nc1ccc(-c2nc(-c3ccc(C)cc3)co2)cc1	-55
CCNC(=O)c1nc(Nc2ccc(CC)cc2)c2ccccc2n1	-49
O=C(CCCl)NCCc1ccccc1	31
O=C(CCCCCCC(=O)Nc1ccccc1)NO	-84*!
O=C(NCCc1csc(-c2ccccc2)n1)[C@H]1CCCN1C(=O)COc1ccccc1	14
COc1ccc(CC2(CO)CCN(C(=O)c3ccc4ncccc4c3)CC2)cc1	-17
COCCN(Cc1nccs1)C(=O)c1ccccc1C1CCNC1 (centres undefined)	-5
CC(C)N1CCC2(CC1)CC(CC(N)=O)c1ccc(F)cc12 (centres undefined)	1
CC(c1cccc(-c2ccc3[nH]c(=O)[nH]c(=O)c3c2)c1)N1CCCC1 (centres undefined)	-71*
CCc1ccccc1-c1ccc2cc[nH]c(=O)c2c1	2
COC(=O)c1cccc(C2CC(=O)Nc3cc(O)c(C)cc32)n1 (centres undefined)	-81*
COc1cc(-c2n[nH]c(=S)n2-c2ccccc2Cl)cc(OC)c1OC	63
CCCS(=O)(=O)Nc1ccc(F)c(C(=O)c2c[nH]c3ncc(-c4ccc(Cl)cc4)cc23)c1F	-79*
CC(=O)N1CC2(CCN(C(=O)c3ccc4c(c3)OCCO4)CC2)CC1C(=O)O (centres undefined)	4
